# Test results reported in PubChem BioAssay AID449762 (Southern Research Specialized Biocontainment Screening …, 2010).
# The whole screen tested about 330,000 compounds, of which about 1,900 (0.58%) were called active. Roughly 4% stayed inconclusive and do not appear here. These entries were drawn from the full list. Results with a measured potency or affinity are listed apart. Unmarked numbers belong to inactive results. Cut-off read from the data, not from the text of the source: inconclusive = inhibition above about 70% without an active follow-up result; inactive = below that.
# Test: M. tuberculosis growth inhibition, HTS (AID 449762);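 note: bacterial growth assessed after seven days of incubation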
# Details: M. tuberculosis H37Rv growth inhibition, 7H9 media; at 25 µM; active compounds read high
row,Compound,inhibition [%]
1,Cc1ccc(Cn2nc(C)c(NC(=O)CSc3n[nH]c(C)c3[N+](=O)[O-])c2C)cc1,-3.06
2,O=C(NC1CCN(C(=O)N2c3ccccc3Sc3ccccc32)CC1)c1ccccc1Cl,62.3
3,O=C(NC1CCN(C(=O)N2c3ccccc3Sc3ccccc32)CC1)c1ccco1,-19.1
4,Cc1sc2ncnc(SCC(=O)c3cccs3)c2c1C,-19.7
5,COC(=O)c1ccccc1NC(=O)c1cc2n(n1)C(C(F)F)CC(C(F)F)N2 (centres undefined),-2.91
6,O=C(CSc1nc2[nH]ncc2c(=O)[nH]1)NCc1ccccc1,-0.89
7,O=c1[nH]c(SCc2ccc(Cl)cc2)nc2ccccc12,4.03
8,CC1CC(C)CN(CCOc2ccccc2-c2ccccc2)C1 (centres undefined),3.01
9,O=C(COC(=O)c1ccc2c(c1)S(=O)(=O)N=C1CCCCCN12)NCCc1ccc(F)cc1,-6.19
10,COCC(=O)N(Cc1cc2ccc(C)cc2[nH]c1=O)c1ccc(C)cc1C,-1.78
11,Cc1ccc(-c2c(C#N)c(N)nc3c2CCCCCC3)o1,21.5
12,CSc1ccccc1NC(=O)CN(C)CC(=O)c1[nH]c(C)c(C(C)=O)c1C,-0.15
13,Cc1ccc(S(=O)(=O)N2CCN(C(=O)Cn3c(=O)oc4ccccc43)CC2)cc1,8.54
14,Cc1nc(-c2nc(-c3c(C(=O)NNC(=O)Nc4ccccc4)noc3C)cs2)cs1,-4.32
15,Cc1nc(-c2nc(-c3c(C(=O)NNC(=O)Nc4cccc(Cl)c4)noc3C)cs2)cs1,11.3
16,CC(=O)Nc1c(C(=O)NCc2ccccc2)nnn1Cc1ccccc1,-10.2
17,COc1ccc(N(CC(=O)Nc2ccc(Cl)cc2)S(=O)(=O)c2c(C)n[nH]c2C)cc1,2.17
18,COc1ccc(N(CC(=O)Nc2ccccc2C(=O)O)S(=O)(=O)c2ccc(C)c([N+](=O)[O-])c2)cc1,-2.79
19,COc1ccc(N(CC(=O)Nc2ccc(C)cc2C)S(=O)(=O)c2c(C)n[nH]c2C)cc1,6.74
20,COc1ccc(N(CC(=O)Nc2ccccc2F)S(=O)(=O)c2ccc(C)c([N+](=O)[O-])c2)cc1,0.33
21,O=C(CCSc1nnc2ccccn12)Nc1ccc2c(c1)OCO2,-0.07
22,COc1ccc(OC)c(S(=O)(=O)Nc2cc(Cl)cc(Cl)c2)c1,-2.29
23,CN1/C(=C\C(=S)NC(=O)c2ccccc2Cl)C(C)(C)c2ccccc21,-5.96

row,Compound,inhibition [%]
1,CC(C)C(=O)NC(=S)/C=C1/N(C)c2ccccc2C1(C)C,2.15
2,Cc1cccc(NS(=O)(=O)c2csc(C(N)=O)c2)c1C,-0.04
3,Cc1ccc(CC(=O)Nc2cc(C)ccn2)cc1,3.78
4,CC1Sc2ccc(S(=O)(=O)CCC(=O)Nc3ccccc3Cl)cc2NC1=O (centres undefined),0.85
5,CCOC(=O)C1CCN(CC(O)COc2ccc(C(=O)CC)cc2)CC1 (centres undefined),-15.2
6,CCOC(=O)C1CCN(CC(O)COc2ccc(C(C)=O)cc2)CC1 (centres undefined),-0.99
7,COC(=O)c1ccc(CNC(=O)COC(=O)c2cccs2)cc1,12.5
8,COc1ccc(/C=C2\N=C(C)N(c3ccc4ccccc4c3)C2=O)cc1OC,4.18
9,COc1ccccc1-c1nnc(NC(=O)c2ccc(S(=O)(=O)N3CCOCC3)cc2)o1,43.3
10,COc1cc(-c2nnc(NC(=O)c3ccc(S(=O)(=O)N4CCOCC4)cc3)o2)cc(OC)c1OC,5.07
11,CCCN(CC(=O)Nc1ccccc1OC)C(=O)c1ccccn1,0.49
12,C=CCN1C(=O)c2ccc(C(=O)N(C)CC(=O)Nc3cccc(F)c3)cc2C1=O,0
13,CCOC(=O)c1c(C)[nH]c(C(=O)OCC(=O)NCc2ccc(OC)c(OC)c2)c1C,3.95
14,COc1ccc(C)cc1Nc1n[n+](-c2ccccc2)c(-c2cccc(Cl)c2Cl)s1,60
15,COc1ccc(C)cc1Nc1n[n+](-c2ccccc2)c(-c2cc(OC)c(OC)cc2Br)s1,62.1
16,COC(=O)C1=C(C(=O)OC)[C@@H]2N(C)c3ccc(OC)cc3[C@@]23C[C@@H](C(=O)OC)N(C(=O)CC(C)C)C3=N1,-3.14
17,O=C(C1=C(O)C(=O)N(Cc2ccco2)C1c1ccccc1F)c1cccs1 (centres undefined),12.7
18,Cc1cc(C)n(-c2ccc(F)cc2CN2CCN(C3CCCC3)C(CCO)C2)n1 (centres undefined),8.29
19,C=C(C)C1CC=C(CN2CC(C)OC(C)C2)CC1 (centres undefined),-4.9
20,C=C(C)C1CC=C(CN2CCC(O)CC2)CC1 (centres undefined),-0.8
21,CCOC(=O)c1c(/N=C/N(C)C)sc(/C=N/Nc2ccccc2)c1-c1ccccc1,4.1
22,CCOC(=O)c1c(/N=C/N(C)C)sc(/C=N/Nc2ccccc2)c1-c1ccc(Cl)cc1,69
23,CN(CC(=O)NCc1ccccc1)S(=O)(=O)c1cnc[nH]1,2.4

row,Compound,inhibition [%]
1,Cc1cc(C)cc(OCC(=O)OCC(=O)NC2CCCCCC2)c1,2.47
2,Cc1ccc(-n2ncc3c(SCC(=O)Nc4cc(C)on4)ncnc32)c(C)c1,-4.04
3,CSc1ncnc2c1cnn2-c1ccc(C)cc1C,6.4
4,O=C(NCc1cccnc1)C1CCCN(S(=O)(=O)c2ccc(Cl)cc2)C1 (centres undefined),-6.29
5,O=[N+]([O-])c1cc(-c2nnc(N3CCOCC3)c3ccccc23)ccc1N1CCOCC1,0.47
6,Cc1ccc(NC(=O)CCc2c[nH]c3ccccc23)nc1,1.19
7,Cc1ccnc(NC(=O)CCCc2c[nH]c3ccccc23)c1,-0.54
8,O=C(CN(C(=O)CSc1nc2ccccc2o1)c1ccccc1)NC1CCCCC1,-0.41
9,CNc1c(C(=O)O)ccc2c1C(=O)c1ccccc1C2=O,9.33
10,COc1ccc2c(c1O)C(=O)c1ccccc1C2=O,-7.89
11,CCc1nc(SCC(=O)Nc2ccnc3ccccc23)n[nH]1,-7.48
12,Cc1cc(=O)oc2cc(Oc3ccc([N+](=O)[O-])cc3[N+](=O)[O-])ccc12,50.5
13,Cc1c(C)c2ccc(Oc3ccc([N+](=O)[O-])cc3C(F)(F)F)c(C)c2oc1=O,7.78
14,CN(c1ccccc1)S(=O)(=O)c1ccc(C(=O)OCC(=O)NC(N)=O)cc1,1
15,COc1ccc(-c2c(C(=O)O)c(C(=O)O)c3n2CCC3)cc1,0.3
16,Cc1ccc(CSc2ncn(-c3ccccc3)n2)cc1,-2.76
17,CC(C)(C)c1ccc(NC(=O)CCNC(=O)c2ccco2)cc1,1.96
18,Cc1cc(C)c(S(=O)(=O)Nc2ccc(Cl)cn2)c(C)c1,2.9
19,CCN(CC(=O)Nc1ccccc1OC)C(=O)CCOc1ccc(C(C)(C)C)cc1,-2.92
20,O=[N+]([O-])c1cc(S(=O)(=O)N2CCCCC2)ccc1NCCN1CCOCC1,-0.42
21,CCC(=O)Nc1cccc(-c2ccc(N3CCCCC3)nn2)c1,2.67
22,O=C(Nc1cccc(-c2ccc(N3CCCCC3)nn2)c1)C(F)(F)F,5.09
23,COc1cccc(C(=O)/C=C/Nc2ccc(S(=O)(=O)Nc3nc(C)cc(C)n3)cc2)c1,1.1

row,Compound,inhibition [%]
1,FC(F)(F)c1cc(CCN2C(=S)NC[C@@H]2c2ccccc2)cc(C(F)(F)F)c1,-1.12
2,O=C1NC[C@H](c2ccccc2)N(CCc2cc(C(F)(F)F)cc(C(F)(F)F)c2)C1=O,2.8
3,CN(C)S(=O)(=O)c1cccc(NC(=O)c2ccc(OC(F)(F)F)cc2)c1,5.44
4,O=C(O)C1=C[C@H](c2coc3ccccc3c2=O)C[C@H](OCCCCO)O1,-1.88
5,CCOC(=O)N1CCN(C(=O)/C(=C/c2ccc(OC)cc2)NC(=O)c2ccccc2)CC1,1.93
6,Cc1cc(Cl)ccc1NC(=O)CN1CCC(C(O)(c2ccccc2)c2ccccc2)CC1,46
7,O=C(CN1CCC(C(O)(c2ccccc2)c2ccccc2)CC1)Nc1cc(Cl)ccc1Cl,54.5
8,COCCCNC(=O)c1ccc(-c2csc(C)n2)cc1,2.89
9,Cc1ccc(NC(=O)CN2CCOCC2)cc1S(=O)(=O)N1CCCCC1,-0.79
10,COCCN(C(=O)COC(=O)CCc1ccc(OC)cc1)c1c(N)n(Cc2ccccc2)c(=O)[nH]c1=O,-4.28
11,CCCNC(=O)c1ccc2c(=O)n(Cc3ccco3)c(=S)[nH]c2c1,4.3
12,Cc1ncoc1C(=O)N1CCCC(C(=O)c2ccc(-c3ccccc3)c(F)c2)C1 (centres undefined),10.4
13,COc1ccc2cc(C(=O)C3CCCN(C(=O)c4cncs4)C3)ccc2c1 (centres undefined),0.43
14,Cc1ccc(NC(=O)NCc2ccncc2)cc1Cl,4.38
15,Cc1cc(C)c(NC(=O)CN(C)CC(=O)Nc2cccc(S(=O)(=O)N(C)c3ccccc3)c2)c(C)c1,1.14
16,CN(CC(=O)Nc1ccccc1Cl)C(=O)CSc1ncc(C(F)(F)F)cc1Cl,3.84
17,Cc1cc(Cl)ccc1NC(=O)COC(=O)c1cc([N+](=O)[O-])ccc1N1CCOCC1,-0.98
18,N#CCCn1cc(C(=O)NCc2ccccc2)c(-c2ccc3c(c2)OCCO3)n1,-3.92
19,CCN(c1ccccc1)S(=O)(=O)c1ccc(C(=O)Nc2nnc(-c3ccco3)o2)cc1,12.1
20,CN(C)S(=O)(=O)c1ccc(C(=O)Nc2nnc(-c3ccco3)o2)cc1,70.1
